Measured values published in PubChem BioAssay (Tox21).
Several values for one entry are separate records, joined by “and”; a condition that tells them apart may be missing. Equal entries are not always repeated. Results filed as inconclusive are left out. The source holds several records for some structures; these can differ, active in one and inactive in another. Activity calls are given as the source filed them. Unless noted, calls come from the whole dose curve; as a rule, active = well fitted curve in the direction sought with a large enough effect in the repeat runs; inconclusive = weak or mixed curves; inactive = no such curve, though single readings can be large; an effect the other way counts as inactive or inconclusive.

Tests used:
[1] = qHTS assay to identify small molecule antagonists of the estrogen related receptor (ERR) signaling pathway from Tox21 library - cell viability counter screen (AID 1224834); note: nearly all actives have a fitted effect of over 30% in size; note: potency is the fitted concentration of half-maximal effect
Procedure, shortened: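 After 17.5 h of compound exposure at 37 C, ERR cells are incubated with CellTiter-Fluor for 30 min and fluorescence intensity serves as the viability measure.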

[2] = target: Luciferin 4-monooxygenase (Photinus pyralis) (UniProt P08659); assay: qHTS assay to identify small molecule inhibitors of firefly luciferase (AID 1224835); note: nearly all actives have a fitted effect of over 25% in size; note: potency is the fitted concentration of half-maximal effect
Sequence of Luciferin 4-monooxygenase (Photinus pyralis) (P08659 whole entry, looked up): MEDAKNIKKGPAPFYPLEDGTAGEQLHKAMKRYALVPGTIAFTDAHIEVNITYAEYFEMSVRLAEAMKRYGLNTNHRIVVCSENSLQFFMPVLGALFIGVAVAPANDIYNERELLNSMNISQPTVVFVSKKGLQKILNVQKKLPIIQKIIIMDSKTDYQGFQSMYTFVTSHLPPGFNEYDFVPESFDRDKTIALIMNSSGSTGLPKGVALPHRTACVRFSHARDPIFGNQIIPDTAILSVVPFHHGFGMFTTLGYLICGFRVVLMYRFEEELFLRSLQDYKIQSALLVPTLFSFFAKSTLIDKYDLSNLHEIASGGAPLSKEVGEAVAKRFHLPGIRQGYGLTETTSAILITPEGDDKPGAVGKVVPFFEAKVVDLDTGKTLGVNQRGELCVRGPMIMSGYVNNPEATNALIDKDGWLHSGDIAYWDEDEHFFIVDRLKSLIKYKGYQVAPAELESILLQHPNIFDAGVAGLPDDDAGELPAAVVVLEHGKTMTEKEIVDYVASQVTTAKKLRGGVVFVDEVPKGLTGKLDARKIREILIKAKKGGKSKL
Procedure, shortened: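 Biochemical qHTS: compounds run as interplate titrations against purified firefly enzyme, with D-luciferin and ATP each at its KM concentration. Light output recorded by CCD imaging.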

[3] = qHTS assay to identify small molecule agonists of the constitutive androstane receptor (CAR) signaling pathway - cell viability counter screen (AID 1224836); note: nearly all actives have a fitted effect of over 45% in size
Procedure, shortened: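 Viability read-out: CellTiter-Fluor fluorescence after 23 h compound exposure at 37 C/5% CO2 in double-stable HepG2-CYP2B6-hCAR cells, with PK11195 present at 0.75 uM final; compounds tested in 15-point titration.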

[4] = qHTS assay to identify small molecule antagonists of the constitutive androstane receptor (CAR) signaling pathway - cell viability counter screen (AID 1224837); note: nearly all actives have a fitted effect of over 45% in size
Procedure, shortened: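 Counter screen run in HepG2-CYP2B6-hCAR cells: 4 hr settle, compound titration (15 concentrations) with 50 nM CITCO, 23 hr at 37 C/5% CO2, CellTiter-Fluor fluorescence.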

[5] = target: Nuclear receptor subfamily 1 group I member 3 (Homo sapiens) (UniProt Q14994); assay: qHTS assay to identify small molecule antagonists of the constitutive androstane receptor (CAR) signaling pathway (AID 1224838);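 note: HepG2 cells stably expressing hCAR with CYP2B6 luciferase reporter stimulated by CITCO; nearly all actives have a fitted effect of over 40% in size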
Sequence of Nuclear receptor subfamily 1 group I member 3 (Homo sapiens) (Q14994 whole entry, looked up): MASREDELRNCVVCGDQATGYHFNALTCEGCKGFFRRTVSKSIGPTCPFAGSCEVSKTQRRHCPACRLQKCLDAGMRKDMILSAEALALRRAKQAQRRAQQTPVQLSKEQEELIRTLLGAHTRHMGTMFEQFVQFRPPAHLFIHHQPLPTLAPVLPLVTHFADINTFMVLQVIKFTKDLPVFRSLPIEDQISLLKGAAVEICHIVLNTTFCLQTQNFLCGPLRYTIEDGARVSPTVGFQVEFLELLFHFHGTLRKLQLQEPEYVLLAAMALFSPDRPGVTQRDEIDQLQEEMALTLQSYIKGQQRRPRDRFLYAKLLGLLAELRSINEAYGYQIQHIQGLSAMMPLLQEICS
Procedure, shortened: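 Cell line: HepG2 double-stable for hCAR and CYP2B6-2.2kb reporter. Agonist: CITCO, 50 nM final. Compounds: 15 concentrations, 24 h, 37 C. Detection: ONE-Glo luminescence.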

[6] = target: Nuclear receptor subfamily 1 group I member 3 (Homo sapiens) (UniProt Q14994); assay: qHTS assay to identify small molecule agonists of the constitutive androstane receptor (CAR) signaling pathway (AID 1224839);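 note: HepG2 cells stably carrying human CAR and a CYP2B6 luciferase reporter; nearly all actives have a fitted effect of over 15% in size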
Procedure, shortened: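 Luminescence read-out (ONE-Glo, 30 min, room temperature) from double-stable HepG2-CYP2B6-hCAR cells exposed 24 h to 15-point compound series in presence of 0.75 uM PK11195 final.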

[7] = qHTS assay to identify small molecule antagonists of the estrogen related receptor signaling pathway with the pleiotropic PPARgamma coactivator (PGC) from Tox21 10K library - cell viability counter screen (AID 1224840; active = well fitted cell-killing curve with a large enough effect in the repeat runs, not every such curve was filed as active; note: nearly all actives have a fitted effect of over 40% in size)
Procedure, shortened: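 Following seeding of 2,000 PGC/ERR cells/well and 6 hours' incubation, test compounds were delivered in DMSO. The plates then sat 17.5 hours at 37 C before a fluorogenic live-cell protease reagent (CellTiter-Fluor) was read after 30 min.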

[8] = target: Thyrotropin receptor (Homo sapiens) (UniProt P16473); assay: qHTS assay to identify small molecule agonists of the thyroid stimulating hormone receptor (TSHR) signaling pathway (AID 1224843; calls by dose curve; note: nearly all actives have a fitted effect of over 45% in size; note: potency is the fitted concentration of half-maximal effect)
Sequence of Thyrotropin receptor (Homo sapiens) (P16473 whole entry, looked up): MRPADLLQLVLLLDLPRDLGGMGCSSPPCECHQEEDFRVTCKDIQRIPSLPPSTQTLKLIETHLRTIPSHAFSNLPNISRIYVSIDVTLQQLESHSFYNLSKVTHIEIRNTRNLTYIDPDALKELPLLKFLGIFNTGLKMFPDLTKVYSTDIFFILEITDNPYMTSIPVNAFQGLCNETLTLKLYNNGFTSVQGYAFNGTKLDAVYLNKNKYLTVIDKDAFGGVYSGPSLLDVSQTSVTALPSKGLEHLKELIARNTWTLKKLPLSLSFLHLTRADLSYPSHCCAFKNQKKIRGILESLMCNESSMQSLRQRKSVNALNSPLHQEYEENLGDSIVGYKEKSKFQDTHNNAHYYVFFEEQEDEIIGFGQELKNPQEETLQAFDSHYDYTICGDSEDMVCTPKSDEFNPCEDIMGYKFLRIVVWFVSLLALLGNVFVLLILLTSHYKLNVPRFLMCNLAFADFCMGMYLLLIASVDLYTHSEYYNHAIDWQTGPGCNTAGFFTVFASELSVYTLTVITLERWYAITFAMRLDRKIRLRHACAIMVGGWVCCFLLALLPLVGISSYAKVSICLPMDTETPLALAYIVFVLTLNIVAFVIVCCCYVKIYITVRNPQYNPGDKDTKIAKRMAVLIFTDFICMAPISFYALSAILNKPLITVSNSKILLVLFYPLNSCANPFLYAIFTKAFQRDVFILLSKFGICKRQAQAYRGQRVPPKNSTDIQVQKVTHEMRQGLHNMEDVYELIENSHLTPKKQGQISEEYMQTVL
Procedure, shortened: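 TSHR-HEK293 cells in agonist mode, 30 min room-temperature step, then cAMP measured by competitive HTRF (cAMP-d2 with anti-cAMP cryptate) after 1 h at room temperature. Tested at 15 concentrations in triplicate.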

[9] = qHTS assay to identify small molecule agonists of the hypoxia (HIF-1) signaling pathway - cell viability counter screen (AID 1224844; calls by dose curve; note: nearly all actives have a fitted effect of over 50% in size)
Procedure, shortened: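 Cells (HRE-bla ME-180, 2,000 per well) sat 5 hrs at 37C, got compound for 17 hrs, were read for CCF4-AM FRET, and were finally lysed with CellTiter-Glo for a 30 min room-temperature luminescence read.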

[10] = qHTS assay to identify small molecule agonists of H2AX (AID 1224845; active = well fitted activation curve with a large enough effect in the signal ratio in the repeat runs, not every such curve was filed as active; the % refers to the signal ratio)
Procedure, shortened: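 Wild-type CHO-K1 cells, plated overnight, exposed 3hr at 37C to 15 concentrations (0.76% DMSO final). Lysed, then HTRF anti-pH2AX (S139) cryptate and anti-H2AX-d2 antibodies, 24 hr room temperature; 665/620 nm emission read.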

[11] = qHTS assay to identify small molecule agonists of the hypoxia (HIF-1) signaling pathway (AID 1224846; active = well fitted activation curve with a large enough effect in the signal ratio in the repeat runs, not every such curve was filed as active; the % refers to the signal ratio)
Procedure, shortened: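 A low-serum medium (0.5% dialyzed FBS) holding 2,000 HRE-bla ME-180 cells per well is preincubated for 5 hrs, dosed with compounds by pintool, and kept a further 17 hrs at 37C, 5% CO2 before CCF4-AM FRET detection of beta-lactamase.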

[12] = qHTS assay to identify small molecule agonists of H2AX - cell viability counter screen (AID 1224847; calls by dose curve; note: top concentration of the series differs between compounds; nearly all actives have a fitted effect of over 30% in size)
Procedure, shortened: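 CHO-K1 wt, 1000 cells/well, o/n 37C; cpds 15 conc, 3 h 37C, 0.76% DMSO; CellTiter-Glo, 30 min RT, luminescence.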

[13] = qHTS RealTime-Glo MT Cell Viability Assay in HepG2 cells - 24 hour (AID 1224867); note: nearly all actives have a fitted effect of over 50% in size
Procedure, shortened: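 Tox21 10K library screened in qHTS format on HepG2 cells carrying RealTime-Glo reagents. Compounds were added after a 5 h preincubation, and the luminescent signal from continuous culture was measured repeatedly during 40 h treatment.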

[14] = qHTS RealTime-Glo MT Cell Viability Assay in HEK293 cells - 32 hour (AID 1224868); note: top concentration of the series differs between compounds; nearly all actives have a fitted effect of over 50% in size
Procedure, shortened: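 Luminescence generated by NanoLuc from substrate produced by living HEK293 cells served as the viability signal. Each value reflects the reading at its stated time point during continuous 40 h compound exposure at 37 C.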

[15] = A CellTox Green Cytotoxicity Assay to monitor cytotoxicity in HEK293 cells - 0 hour (AID 1224869); note: nearly all actives have a fitted effect of over 50% in size; note: potency is the fitted concentration of half-maximal effect
Procedure, shortened: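 Fluorescence intensity, read at 0, 8, 16, 24, 32 and 40 h of compound treatment, reflected dye binding to DNA of dead HEK293 cells; compounds (23 nL, DMSO) were added 5 h after plating cells with reagent.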

[16] = qHTS assay to identify small molecule agonists of the estrogen related receptor signaling pathway with the pleiotropic PPARgamma coactivator (PGC) (AID 1224823)
Procedure, shortened: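 Steps: plate PGC/ERR cells at 2,000 cells/well; incubate 6 h, 37 C/5% CO2; pin-transfer compounds (DMSO); incubate 18 h, 37 C; add One-Glo; 30 min RT; read luminescence.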

[17] = qHTS assay to identify small molecule antagonists of the estrogen related receptor signaling pathway with the pleiotropic PPARgamma coactivator (PGC) from Tox21 10K library (AID 1224841; call rule not given here; note: potency is the fitted concentration of half-maximal effect)
Procedure, shortened: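 qHTS antagonist format: PGC/ERR cells, 2k/well, compound in DMSO by pin transfer after 6 h attachment, 18 h treatment at 37 C, One-Glo luminescence read at 30 min.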

[18] = qHTS assay to identify small molecule agonists of the estrogen related receptor signaling pathway with the pleiotropic PPARgamma coactivator (PGC) from Tox21 10K library (AID 1224842); note: nearly all actives have a fitted effect of over 15% in size
Procedure, shortened: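 PGC/ERR reporter cell line, 2,000 cells per well, incubated 6 h at 37 C before 23 nL compound in DMSO was added. After 18 h at 37 C, One-Glo luminescence read following 30 min at room temperature.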

[19] = qHTS assay to identify small molecule antagonists of the estrogen related receptor (ERR) signaling pathway from Tox21 library (AID 1224848); note: nearly all actives have a fitted effect of over 50% in size; note: potency is the fitted concentration of half-maximal effect
Procedure, shortened: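 ERR reporter cell line (from NTP) seeded 2,000 cells/well, rested 6 h at 37 C/5% CO2, then pin-dosed with compounds in DMSO. After 18 h at 37 C, ONE-Glo added; luminescence read after 30 min at room temperature.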

[20] = qHTS assay to identify small molecule agonists of the estrogen related receptor (ERR) signaling pathway from Tox21 library (AID 1224849; calls by dose curve; note: nearly all actives have a fitted effect of over 15% in size); conditions: ERR reporter cell line, ONE-Glo luciferase, 18 h
Procedure, shortened: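 Screening used an NTP-provided ERR luciferase cell line. Compounds in DMSO were added 6 h after seeding and left 18 h at 37 C before a 30 min ONE-Glo step and luminescence reading.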
% is set by controls: 0 for no effect and ±100 for the full control effect.

CCN1CCCC1=O
inactive: Potency [1] | Potency [2] | Potency [3] | Potency [4] | Potency [5] | Potency [6] | Potency [7] | Potency [8] | Potency [9] | Potency [10] | outcome [11] | Potency [12] | outcome [13] | Potency [14] | Potency [15]

CN/C(=C\[N+](=O)[O-])NCCSCc1ccc(CN(C)C)o1
inactive: Potency [1] | Potency [2] | Potency [3] | Potency [4] | Potency [5] | Potency [6] | Potency [7] | Potency [8] | Potency [9] | Potency [10] | Potency [12] | outcome [13] | Potency [14] | Potency [15]

COCC(C)N (configuration not stated)
inactive: Potency [1] | Potency [2] | Potency [3] | Potency [4] | Potency [5] | Potency [6] | Potency [7] | Potency [8] | Potency [9] | Potency [10] | outcome [11] | Potency [12] | outcome [13] | Potency [14] | Potency [15]

Cc1cccc(Nc2cc(Cl)nc(SCC(=O)O)n2)c1C
inactive: Potency [1] | Potency [2] | Potency [3] | Potency [4] | Potency [5] | Potency [6] | Potency [7] | Potency [8] | Potency [9] | Potency [10] | Potency [12] | outcome [13] | Potency [14] | Potency [15]

CC(C)Cc1ccc(C(C)C(=O)O)cc1 (configuration not stated)
inactive: outcome [16] | Potency [1] | Potency [3] | Potency [4] | Potency [5] | Potency [6] | Potency [7] | Potency [17] | Potency [18] | Potency [8] | Potency [9] | Potency [10] | Potency [12] | Potency [19] | outcome [13] | Potency [14] | Potency [15]

NC(=O)c1ccc([N+](=O)[O-])cc1Cl
inactive: Potency [1] | Potency [2] | Potency [3] | Potency [4] | Potency [5] | Potency [6] | Potency [7] | Potency [8] | Potency [9] | Potency [10] | outcome [11] | Potency [12] | outcome [13] | Potency [14] | Potency [15]

NC(=O)N/N=C/c1ccc([N+](=O)[O-])o1
inactive: outcome [16] | Potency [2] | Potency [5] | Potency [6] | Potency [18] | Potency [8] | Potency [9] | Potency [10] | Potency [12] | activity change, positive = activation ([20]; at 42.5 µM (top of the series)) -13.7% | activity change, positive = activation ([20]; at 92.4 µM (top of the series)) -3.25% and -34% | outcome [13] | Potency [14] | Potency [15]
24.3 µM (active) and inactive: Potency [17]
inactive and 27.3 µM (active): Potency [1]
inactive and 48.6 µM (active): Potency [19]

CCN(CC)CCOC(=O)c1ccc(N)cc1
inactive: outcome [16] | Potency [1] | Potency [2] | Potency [3] | Potency [4] | Potency [5] | Potency [6] | Potency [17] | Potency [18] | Potency [8] | Potency [9] | Potency [10] | Potency [12] | Potency [19] | outcome [13] | Potency [14] | Potency [15]

CCCCOCCOCCSC#N
inactive: Potency [1] | Potency [2] | Potency [3] | Potency [4] | Potency [5] | Potency [6] | Potency [7] | Potency [8] | Potency [9] | Potency [10] | outcome [11] | Potency [12] | outcome [13] | Potency [14] | Potency [15]

CC(=O)CCC(C)C
inactive: Potency [1] | Potency [2] | Potency [3] | Potency [4] | Potency [5] | Potency [6] | Potency [7] | Potency [8] | Potency [9] | Potency [10] | outcome [11] | Potency [12] | outcome [13] | Potency [14]
inactive and 38.9 µM (active): Potency [15]

N[C@@H](Cc1c[nH]c2ccc(O)cc12)C(=O)O
34.6 µM (active) and inactive: Potency [2]
inactive: Potency [1] | Potency [3] | Potency [4] | Potency [5] | Potency [6] | Potency [7] | Potency [8] | Potency [9] | Potency [10] | outcome [11] | Potency [12] | outcome [13] | Potency [14] | Potency [15]

CCOC(=O)C(C)(C)Oc1ccc(Cl)cc1
inactive: outcome [16] | Potency [1] | Potency [2] | Potency [3] | Potency [4] | Potency [7] | Potency [17] | Potency [18] | Potency [8] | Potency [9] | Potency [10] | Potency [12] | Potency [19] | outcome [13] | Potency [14] | Potency [15]

CC(C)(C)NCC(O)c1ccc(O)c(CO)c1 (configuration not stated)
active: Potency [8] 60.7 nM and 37.6 nM
inactive: Potency [1] | Potency [2] | Potency [3] | Potency [4] | Potency [5] | Potency [6] | Potency [7] | Potency [9] | Potency [10] | outcome [11] | Potency [12] | outcome [13] | Potency [14] | Potency [15]

C=CCOC(=O)CC(C)C
inactive: Potency [1] | Potency [2] | Potency [3] | Potency [4] | Potency [5] | Potency [6] | Potency [7] | Potency [17] | Potency [18] | Potency [8] | Potency [9] | Potency [10] | outcome [11] | Potency [12] | Potency [19] | activity change, positive = activation ([20]; at 92.4 µM (top of the series)) 8.22% and 2.25% | outcome [13] | Potency [14] | Potency [15]

COc1ccccc1O
inactive: Potency [1] | Potency [2] | Potency [3] | Potency [4] | Potency [5] | Potency [6] | Potency [7] | Potency [8] | Potency [9] | Potency [10] | outcome [11] | Potency [12] | outcome [13] | Potency [14] | Potency [15]

CC1(C)O[C@@H]2[C@@H](CO[C@@]3(COS(N)(=O)=O)OC(C)(C)O[C@@H]23)O1
inactive: Potency [1] | Potency [2] | Potency [3] | Potency [4] | Potency [5] | Potency [6] | Potency [7] | Potency [17] | Potency [18] | Potency [8] | Potency [9] | Potency [10] | outcome [11] | Potency [12] | Potency [19] | outcome [13] | Potency [14] | Potency [15]
